Reference: PubChem BioAssay

target: Voltage-gated potassium channel subunit beta-2 (Rattus norvegicus) (UniProt P62483); assay: enhancers of rat Kvbeta2 NADPH turnover – biochemical, NADPH fluorescence, primary screen (AID 623); details: Recombinant KvBeta, NADPH fluorescence decrease slope, 10 min; at 10 µM; active compounds read low;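 also: fluorescence intensity change per second fitted from 20 to 320 s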
Sequence (P62483 whole entry, looked up): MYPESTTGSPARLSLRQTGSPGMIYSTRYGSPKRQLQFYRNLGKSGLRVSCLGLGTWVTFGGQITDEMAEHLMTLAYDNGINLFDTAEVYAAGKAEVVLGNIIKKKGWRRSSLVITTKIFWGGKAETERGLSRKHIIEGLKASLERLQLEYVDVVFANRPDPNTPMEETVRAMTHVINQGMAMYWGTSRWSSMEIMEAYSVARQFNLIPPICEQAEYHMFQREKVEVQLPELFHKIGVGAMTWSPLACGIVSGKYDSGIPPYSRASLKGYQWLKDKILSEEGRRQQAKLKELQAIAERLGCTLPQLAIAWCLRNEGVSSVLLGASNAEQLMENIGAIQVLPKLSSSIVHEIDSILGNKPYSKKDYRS

NADPH fluorescence slope, inactive:
CCOC(=O)c1c(C)oc2ccc(O)c(CN3CCCCC3)c12 2.5e-05, ON=C1/C(=N\O)CC2(C/C1=N/O)OCCO2 -3.5e-05, CC1CCCCN1CCNC(=O)c1ccc2c(=O)n(CCc3ccccc3)c(=O)[nH]c2c1 (stereo not given) -3.6e-05, COc1nc(OC)nc(N2CCC(NC(=O)C(Cc3ccc(C(C)C)cc3)NC(C)=O)CC2)n1 (stereo not given) -4.2e-05, O=C(CN1C(=O)c2cccc3cccc1c23)N1CCN(c2ccccc2)CC1 -6.1e-06, CCCc1cc(-c2n[nH]c(C)c2-c2ccc(C(=O)OCC)o2)c(O)cc1O -2e-05, Cc1ccc(-c2cc(C(=O)NCc3ccc4c(c3)OCO4)no2)cc1 -6.4e-05, CCn1c(SCC(=O)Nc2ccc(C(C)=O)cc2)nc2ccccc21 -0.000344, CCCCNC(=O)CN(C1CCCCC1)S(C)(=O)=O 1.8e-07, C[C@H](NC(=O)OC(C)(C)C)C(=O)NCC1CCC(C(=O)O)CC1 (stereo not given in full) 1.9e-05, c1ccc(-c2cc(-c3nc(-c4ccccn4)no3)c3ccccc3n2)cc1 -8.8e-06, Cc1cccc(N2CCN(C(=O)Cn3ccc4ccccc4c3=O)CC2)c1C 2.6e-06, Nc1sccc1C(=O)c1ccccc1 7.1e-06, COc1ccc(C2=NOC(C(=O)NCc3ccc(F)cc3)C2)cc1OC (stereo not given) 4.2e-05, c1ccc(-c2cn3c4c(sc3n2)CCCC4)cc1 -7.1e-06
